From PubChem BioAssay AID1321 (The Scripps Research Institute Molecular Screening Center, 2008) come the findings set out here.

About 2,600 (1.2%) of roughly 220,000 compounds were called active. The full list was thinned out, with actives kept by preference. Values without a mark were called inactive.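 Rule for the calls: active = activation above the mean of all tested compounds plus 3 SD, set per screening run (cut at about 8.8% in these data); inactive = the rest.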

In this experiment the target is Wee1-like protein kinase (Homo sapiens) (UniProt P30291). Description: compounds stabilizing Wee1-luciferase fusion – cell-based, HeLa, Wee1K328M-luciferase, luminescence, primary screen (AID 1321).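 Note: cells exposed to compound for 20 h before luminescence read; 0% = DMSO alone and 100% = MG132 at 30 µM.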 The settings on record: HeLa Luc-Wee1K328M stability, at 5 µM, stronger effect = higher value, 100% = proteasome inhibitor MG132 effect.
On to `CCOc1ccc(N2CC(C(=O)N/N=C/c3sccc3C)CC2=O)cc1` (stereo not given), for which the reporter increase is -2.91%.

Regarding `Cc1ccc(S(=O)(=O)c2c(N)n(C)c3nc4ccccc4nc23)cc1`, the reporter increase was -2.43%. With `Cc1cccc(N(C(=O)Cc2cccs2)C(C(=O)NC2CCCC2)c2ccsc2)c1` (stereo not given) the figure was -1.49%; with `CN1CCN(C(=O)CCc2nc(-c3ccc(Cl)cc3)no2)CC1`, 2.75%; with `CC(C)(C)c1ccc(/C=C/C(=O)NC2CCS(=O)(=O)C2)cc1` (stereo not given), 2.93%. For the compound `O=C(CCS(=O)(=O)c1ccccc1Cl)Nc1ccc(S(=O)(=O)Nc2ncccn2)cc1`, the reporter increase is -2.3%. For `CN1CCN(c2ccc(S(=O)(=O)N3CCOCC3)cc2NC(=O)CCc2ccccc2)CC1`, the reporter increase was 1.28%. The result for `O=C(O)C1CCN1C1CCCCC1` (stereo not given) reads 8.91% (active). With `OCCC1CN(Cc2cnc(-c3ccccc3)s2)CCN1CCc1ccccc1` (stereo not given), the reporter increase was 9.46% (active). With `Oc1ccc2ccccc2c1C=Nc1ccccc1` the figure was -2.84%; with `CC1CCN(Cc2nc(-c3ccc(Cl)cc3)no2)CC1`, 8.97% (active). With `C=CCn1c(-c2ccc3[nH]c(C)c(C)c3c2)n[nH]c1=S` the figure was -4.16%. The result for `O=C(NC(=O)c1cc(OCC(F)(F)F)ccc1OCC(F)(F)F)Nc1ccccc1` reads -0.42%; that for `COc1ccc(C(=O)N/N=C2\CCS(=O)(=O)c3ccc(F)cc32)cc1OC`, 0.62%.

As to `COc1ccccc1NC(=O)c1c(Br)cnn1C`, the reporter increase is 3.35%.

As to `CCCCOC(=O)CCCc1ccc([N+](=O)[O-])cc1[N+](=O)[O-]`, the reporter increase was 12.8% (active).

Take `Fc1ccccc1/C=N/n1c(-c2cccnc2)n[nH]c1=S`: the reporter increase was 0.63%. With `O=C(Nc1cccc2ncccc12)C(Cl)(Cl)Cl` the figure was 9.1% (active); with `CN(C)S(=O)(=O)c1cc(NC(=O)CN2C(=O)NC3(CCCc4ccccc43)C2=O)ccc1Cl` (stereo not given), -2.38%; with `COc1cc(/C=C2/C(=O)NN(c3ccc(F)cc3)C2=O)cc([N+](=O)[O-])c1O`, -0.14%. The result for `CCOc1ccc(/C=N/Nc2nncc(-c3ccccc3)n2)cc1OC` reads 16.9% (active); that for `Cc1ccc2[nH]c(=O)c(CC=C(Cl)Cl)c(C)c2c1`, -1.17%. With `Cc1coc2cc3oc(=O)c(CCC(=O)O)c(C)c3cc12` the figure was 5.73%. For the compound `CS(=O)(=O)N1CCC(C(=O)N2CCN(c3ccccc3)CC2)CC1`, the reporter increase was 11.4% (active).

For the compound `NS(=O)(=O)c1ccc(NC(=O)COC(=O)c2cc3ccccc3oc2=O)cc1`, the reporter increase is -2.85%. With `COc1ccc(NC(=O)C2=C(C)NC(=O)NC2c2ccccc2[N+](=O)[O-])cc1` (stereo not given) the figure was 0.32%. The result for `CC(=O)N1CC[n+]2c(-c3ccc([N+](=O)[O-])cc3)csc21` reads -3.06%; that for `Cc1ccccc1OCC(=O)Nc1ccc(N2CCN(C(=O)C(C)C)CC2)c(Cl)c1`, -0.59%. The result for `COCCOC(=O)c1c(C)oc2cc(Br)c(OCC(N)=O)cc12` reads 10.5% (active).

For the compound `Oc1ccc(-c2nnc(Nc3ccccc3)c3ccccc23)cc1`, the reporter increase is -2.97%. With `O=C(Nc1ccccc1)N1CCN(Cc2ccccc2)CC1` the figure was 4.02%; with `COc1ccc(Cl)cc1CSc1ncn[nH]1`, -0.89%. For the compound `Cc1cccc(C(=O)c2cccc(C)c2)c1`, the reporter increase is -0.47%. The result for `CCC(=O)Nc1c(S(=O)(=O)c2ccccc2)c2nc3ccccc3nc2n1Cc1ccccc1` reads -1.34%. With `COc1ccc(-c2nnco2)cc1OC` the figure was -2.71%; with `Cc1cc(NC(=O)OC(C)C)ccc1-c1ccc(NC(=O)OC(C)C)cc1C`, 0.84%. The result for `CC(C)CN(CC(C)C)CC(O)CN(c1ccccc1)S(=O)(=O)c1ccccc1[N+](=O)[O-]` (stereo not given) reads -0.95%; that for `CCN(CC)S(=O)(=O)c1ccc(NC(=O)CN(c2cccc(F)c2)S(C)(=O)=O)cc1`, -1.26%.

On to `Cc1[nH]c2ccccc2c1SCC(=O)Nc1nccs1`, for which the reporter increase is -4.02%. With `CN1CCN(C(c2cc3cc4c(cc3[nH]c2=O)OCCO4)c2nnnn2C2CCCC2)CC1` (stereo not given) the figure was 11.8% (active). The result for `COC(=O)Cn1c(O)c(N=NC(=O)OC)c2ccccc21` reads -1.42%; that for `O=C1N=C(N2CCc3ccccc3C2)S/C1=C\c1ccc(O)cc1`, -2.98%. As for `CC#CC[N+](C)(C)CCCCCC`, the reporter increase is 3.56%. With `CC(CC(=O)Nc1cc(C(F)(F)F)ccc1Cl)c1ccccc1` (stereo not given) the figure was -1.69%. For `CC(C)n1c(=S)[nH]c2cc(C(F)(F)F)ccc21`, the reporter increase is -2.42%. The result for `Cc1cc(C(=O)OCC(=O)Nc2nccs2)c2ccccc2n1` reads -2.08%; that for `Cn1c(SCC(=O)Nc2ccc(Cl)cc2)nc(O)cc1=O`, -2.26%. With `O=C(NNC(=O)c1cc2c(s1)CCCC2)c1ccccc1` the figure was 4.34%; with `CCn1c2ccccc2c2cc(NC(=O)Nc3ccc([N+](=O)[O-])cc3C)ccc21`, -2.8%. The result for `CC(C)c1csc(CN2CCC(CO)(Cc3ccccc3)CC2)n1` reads 11.4% (active); that for `FC(F)(F)c1cccc(-c2nc(COc3ccc(Cl)cc3Cl)no2)c1`, 1.86%. For `CCC(C)(C)NC(=O)C(c1ccccn1)N(C(=O)c1csnn1)c1ccccc1` (stereo not given), the reporter increase was 1.04%. With `CCC1CCc2c(sc(NC(C)=O)c2C#N)C1` (stereo not given) the figure was 1.63%; with `COc1cc(OC)cc(C(=O)NC(=S)N2CCN(c3ccc(C(F)(F)F)cc3[N+](=O)[O-])CC2)c1`, 12.2% (active). With `CCn1c(=O)c([N+](=O)[O-])c(NCc2ccc3c(c2)OCO3)c2ccccc21` the figure was -2.11%; with `CS/C(=C\C(=O)c1ccco1)Nc1ccccc1Cl`, 6.17%. With `Cc1ccc2c(C)c(C(=O)N3CCC(N4CCC(C(=O)NC5CC5)CC4)CC3)oc2c1` the figure was 7.23%; with `Cc1ccc(Nc2nnc(SCc3ccccc3)s2)cc1`, 0.21%. For the compound `C=CCn1c(-c2sc(-c3ccccc3)nc2C)n[nH]c1=S`, the reporter increase was -4.5%. With `Cc1ccc(C(=O)NCC(=O)OCC(=O)Nc2cccc(S(=O)(=O)N3CCCC3)c2)cc1C` the figure was 0.09%.
